Assay results as given in PubChem BioAssay (NCATS).
Results filed as inconclusive are left out. Active and inactive are the calls of the source. Calls come from the whole dose curve; as a rule, active = well fitted cell-killing curve with a large enough effect; inconclusive = small, poorly fitted or top-dose-only effect, or effect the other way; inactive = no such curve, though single readings can be large or run the other way. Non-standard residues stand in square brackets, D forms with d. Residues, ends and D or L forms follow the SMILES beside them. *: point of attachment. Nva = CCC[C@H](N)C(=O)O; Cbz = O=C(OCc1ccccc1)*

experiment: Quantitative High-Throughput drug screen in 47 multiple myeloma cell lines against the NCATS MIPE library collection: PCM6_Riken cell viability assay (AID 1919870); details: CellTiter-Glo ATP, 48 h; series mostly up to 45.8 µM; viability (% of control): at the top concentration; note: nearly all actives have a fitted effect of over 30% in size
From the text: PI: Beverly A. Mock Ph.D.
Laboratory of Cancer Biology and Genetics,
Center for Cancer Research, National Cancer Institute,
National Institute of Health, Bethesda, Maryland
Drug resistance and disease progression are common in multiple myeloma (MM) patients, underscoring the need for new therapeutic combinations. […] We hypothesized that effective combinations would reduce MYC expression and enhance p16 activity. […] These preclinical data identify potentially useful drug combinations for evaluation in drug-resistant MM and reveal potential mechanisms of combined drug sensitivity.
Described herein is the primary MIPE qHTS used to cherrypick compounds. Validated compounds were then further tested for potential synergistic activiy.
[1] Peat TJ, Gaikwad SM, Dubois W, Gyabaah-Kessie N, Zhang S, Gorjifard S, Phyo Z, Andres M, Hughitt VK, Simpson RM, Miller MA, Girvin AT, Taylor A, Williams D, D'Antonio N, Zhang Y, Rajagopalan A, Flietner E, Wilson K, Zhang X, Shinn P, Klumpp-Thomas C, McKnight C, Itkin Z, Chen L, Kazandijian D, Zhang J, Michalowski AM, Simmons JK, Keats J, Thomas CJ, Mock BA. Drug combinations identified by high-throughput screening promote cell cycle transition and upregulate Smad pathways in myeloma. Cancer Lett. 2023 Aug 1;568:216284. doi: 10.1016/j.canlet.2023.216284. Epub 2023 Jun 24. PMID: 37356470; PMCID: PMC10408729.
SEQUENCE No. (e.g., 1, 2, 3, etc.); […] (e.g., Cells, Incubation, Reagent, etc.); VALUE and DESCRIPTION.
1; Cells; 5 uL; white, solid bottom 1536-well Greiner assay plate.
2; Compounds; 23 nL; Kalypsis pin tool (Wako USA) equipped with a 1536-well pin head to transfer to the assay plates.
3; Incubation; 48 hours; 37C incubation.
4; Reagent;5uL; CellTiter Glo (Promega).
5; Detector; 425V; Luminescence; Viewlux PerkinElmer.
NOTES (numbers refer to Sequence numbers above)
1. The cell-based screening methods employed in this study were like those previously published. Briefly, the corresponding myeloma cell lines were screened in 1,536-well plates with 500 cells, 5-uL per well for inhibition of cell viability (assessed by measuring ATP levels with CellTiterGlo).
2. NCATS MIPE 4.0 library of approved and investigational drugs were added using the Kalypsis pin tool. Wells treated with DMSO only for 100% viability and media only for 0% viability were used as controls.
3. The assay plates were covered and incubated for 48 hours in a 37C, 5% CO2 incubator with controlled humidity.
4. After 48 hours, CellTilter-GloTM luminescent substrate mix (Promega) reagent was added to the assay plate and plates we incubated for 5 min at room temperature.
5. Signal was measured as median relative luminescence units on a ViewLux (PerkinElmer) multiplate reader.
[1] Heske CM, Davis MI, Baumgart JT, Wilson K, Gormally MV, Chen L, Zhang X, Ceribelli M, Duveau DY, Guha R, Ferrer M, Arnaldez FI, Ji J, Tran HL, Zhang Y, Mendoza A, Helman LJ, Thomas CJ. Matrix Screen Identifies Synergistic Combination of PARP Inhibitors and Nicotinamide Phosphoribosyltransferase (NAMPT) Inhibitors in Ewing Sarcoma. Clin Cancer Res. 2017 Dec 1;23(23):7301-7311. doi: 10.1158/1078-0432.CCR-17-1121. Epub 2017 Sep 12. PMID: 28899971; PMCID: PMC6636827.
Potency is the fitted concentration of half-maximal effect.

| SMILES | Potency | viability (% of control) |
| --- | --- | --- |
| Nc1nc(N)c2nc(-c3cccc(O)c3)c(-c3cccc(O)c3)nc2n1 | 2.64 µM (active) |  |
| CC(=O)N[C@@H]1[C@H](O[C@@H]2c3ccc(c(Cl)c3)Oc3cc4cc(c3O[C@H]3O[C@H](CO)[C@@H](O)[C@H](O)[C@H]3NC(=O)CCCCCCCC(C)C)Oc3ccc(cc3Cl)C[C@H]3NC(=O)[C@H](N)c5ccc(O)c(c5)Oc5cc(O)cc(c5)[C@H](NC3=O)C(=O)N[C@H]4C(=O)N[C@H]3C(=O)N[C@@H]2C(=O)N[C@@H](C(=O)O)c2cc(O)cc(O[C@H]4O[C@H](CO)[C@@H](O)[C@H](O)[C@H]4O)c2-c2cc3ccc2O)O[C@H](CO)[C@@H](O)[C@@H]1O |  | 101% (inactive) |
| CC(=O)O[C@@]12CO[C@H]1C[C@H](O)[C@@]1(C)C(=O)[C@H](O)C3=C(C)[C@@H](OC(=O)C(O)[C@@H](NC(=O)OC(C)(C)C)c4ccccc4)C[C@@](O)([C@@H](OC(=O)c4ccccc4)[C@@H]21)C3(C)C (stereo not given in full) |  | 79.8% (inactive) |
| COc1ccc(C=Cc2cc(OC)c(OC)c(OC)c2)cc1NC(=O)[C@H](N)CO | 0.0042 µM (active) |  |
| C[C@@H](NCc1cc2ccccc2[nH]1)c1cccc2ccccc12 |  | 82.7% (inactive) |
| Cn1cnc(=N)c2[nH]cnc21 | 0.235 µM (active) |  |
| COc1cccc2c1C(=O)c1c(O)c3c(c(O)c1C2=O)C[C@@](O)(C(=O)CO)C[C@H]3O[C@H]1C[C@H](N)[C@H](O)[C@H](C)O1 | 0.105 µM (active) |  |
| C[C@H]1O[C@H](O[C@H]2[C@H](O)[C@@H](O)[C@@H](O[C@H]3[C@H](O)[C@@H](O)C(O)O[C@H]3CO)O[C@H]2CO)[C@H](O)[C@@H](O)[C@H]1N[C@H]1C=C(CO)[C@@H](O)[C@H](O)[C@@H]1O (stereo not given in full) |  | 135% (inactive) |
| O=c1[nH]c(=O)n([C@H]2C[C@@H](O)[C@@H](CO)O2)cc1F | 14.8 µM (active) |  |
| CC(C=CC(=O)NO)=C[C@@H](C)C(=O)c1ccc(N(C)C)cc1 | 0.469 µM (active) |  |
| COC(=O)[C@H](CCCN=C(N)N)NS(=O)(=O)c1ccc(C)cc1 |  | 110% (inactive) |
| CCC[C@@H](C=O)NC(=O)[C@H](CC(C)C)NC(=O)[C@H](CC(C)C)NC(=O)OCc1ccccc1 (Cbz-Leu-Leu-[Nva]-aldehyde) | 0.469 µM (active) |  |
| O=C1NC(=O)C(=Cc2ccc3nccc(-c4ccncc4)c3c2)S1 | 0.166 µM (active) |  |
| C=C1C[C@@]2(O)O[C@@]3(C[C@H]2C(C)C)[C@H](C)CC[C@H]13 |  | 84.8% (inactive) |
| O=C(CCCCCCC(=O)Nc1cccnc1)NO | 7.43 µM (active) |  |
| Cc1cc(O)c2c(c1)C(=O)c1cccc(O)c1C2=O |  | 106% (inactive) |
| CC(C)(C)[C@H](NC(=O)c1ccc(N)c(Cl)c1)C(=O)N1CCC[C@@H]1C(=O)N[C@H](C#N)CC(=O)O |  | 122% [at 3.51 µM] (inactive) |
| NC(=O)c1cccc(-c2cccc(OC(=O)NC3CCCCC3)c2)c1 |  | 113% (inactive) |
| C[C@H]1C[C@H]2[C@@H]3CCC4=CC(=O)C=C[C@]4(C)[C@@H]3C(=O)C[C@]2(C)[C@@]1(O)C(=O)CO |  | 100% (inactive) |
| NC(=O)Nc1sc(-c2ccc(F)cc2)cc1C(N)=O | 0.833 µM (active) |  |

| SMILES | Potency | viability (% of control) |
| --- | --- | --- |
| CS(=O)(=O)N1CCc2c(-c3cnc(N)nc3)nc(N3CCOCC3)nc21 | 5.26 µM (active) |  |
| O=C1NCCc2[nH]c(-c3ccncc3)cc21 | 1.66 µM (active) |  |
| CCCCOc1ccc(C(=O)Nc2ccc(F)cc2F)cc1 |  | 88.2% (inactive) |
| Oc1cc(-c2nc(-c3ccccc3)[nH]c2-c2ccncc2)ccc1Cl | 2.96 µM (active) |  |
| N#CC(=C(N)Sc1ccc(N)cc1)c1ccccc1C(F)(F)F |  | 101% (inactive) |
| C=C1C(=CC=C2CCC[C@]3(C)[C@@H]([C@H](C)CCCC(C)(C)O)CC[C@@H]23)C[C@@H](O)C[C@@H]1O | 7.43 µM (active) |  |
| Nc1nc2c(c(=O)[nH]1)N(C=O)[C@H](CNc1ccc(C(=O)N[C@@H](CCC(=O)O)C(=O)O)cc1)CN2 |  | 144% (inactive) |
| O=C(Nc1cc2cc[nH]c2cn1)c1ccccc1 | 8.33 µM (active) |  |
| O=[N+]([O-])c1cn2c(n1)OC[C@@H](OCc1ccc(OC(F)(F)F)cc1)C2 |  | 115% (inactive) |
| N#CNC(=NCCCCCCOc1ccc(Cl)cc1)Nc1ccncc1 | 0.001 µM (active) |  |
| NC[C@H]1O[C@H](O[C@H]2[C@@H](O)[C@@H](O[C@H]3O[C@H](CO)[C@@H](O)[C@H](N)[C@@H]3O)[C@H](N)C[C@@H]2N)[C@H](N)C[C@H]1O |  | 143% (inactive) |
| Nc1cccc2c1C(=O)N(C1CCC(=O)NC1=O)C2=O (stereo not given) |  | 99% (inactive) |
| C[C@H](O)[C@@H]1C(=O)N2C(C(=O)O)=C(S[C@@H]3CN[C@H](CNS(N)(=O)=O)C3)[C@@H](C)[C@@H]12 |  | 120% (inactive) |
| NC(=O)c1ncn([C@@H]2O[C@H](CO)[C@@H](O)[C@@H]2O)c1O |  | 92.5% (inactive) |
| COc1ccc(CCC(=O)c2c(O)cc(O[C@@H]3O[C@H](CO)[C@@H](O)[C@H](O)[C@@H]3O[C@@H]3O[C@@H](C)[C@H](O)[C@@H](O)[C@@H]3O)cc2O)cc1O | 7.43 µM (active) |  |
| O=C(Nc1cccc(Nc2ncc(Br)c(NCCc3cnc[nH]3)n2)c1)N1CCCC1 | 3.32 µM (active) |  |
| CC(C=CC1=C(C)CCCC1(C)C)=CC=CC(C)=CC(=O)Nc1ccc(O)cc1 | 13.6 µM (active) |  |
| COC1=C2C[C@@H](C)C[C@H](OC)[C@@H](O)[C@@H](C)C=C(C)[C@H](OC(N)=O)[C@@H](OC)C=CC=C(C)C(=O)NC(=CC1=O)C2=O | 0.148 µM (active) |  |
| CC(C)N1[N]C(=C2C=c3cc(O)ccc3=N2)c2c(N)ncnc21 | 1.18 µM (active) |  |
| CO[C@@H]1[C@@H](O)[C@H](O)[C@@H](n2c3c(Cl)cccc3c3c4c(c5c6cccc(Cl)c6[nH]c5c32)C(=O)NC4=O)O[C@@H]1CO | 1.48 µM (active) |  |
